Test results taken from PubChem BioAssay (NCATS).
Results filed as inconclusive are left out. Entries that show only a call come without a potency. Activity calls are given as the source filed them. The call rests on the fitted dose curve; in most records, active means well fitted inhibition curve with a large enough effect; inconclusive means small, poorly fitted or top-dose-only effect; inactive means flat fitted curve, though single readings scatter.

Experiments:
Test in all cases: qHTS profiling for inhibitors of Plasmodium falciparum proliferation (AID 504749); further: nearly all actives have a fitted effect of over 60% in size
Conditions in all cases: P. falciparum in erythrocytes, SYBR Green DNA, 72 h; series mostly up to 28.7 µM
[1] = tested on: ATS95
Summary of the method: (§1)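 Quantitative HTS: compounds pinned into medium, infected erythrocytes added (0.3% parasitemia, 2.5% hematocrit), 72 h culture at 37 C under 5% CO2. Saponin/Triton lysis with SYBR Green I, overnight RT, then fluorescence read.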

[2] = tested on: C2A
Summary of the method: as §1

[3] = tested on: CP185
Summary of the method: as §1

[4] = tested on: CP191
Summary of the method: as §1

[5] = tested on: CP203
Summary of the method: as §1

[6] = tested on: CP211
Summary of the method: as §1

[7] = tested on: CP192
Summary of the method: as §1

[8] = tested on: CP194
Summary of the method: as §1

[9] = tested on: CP201
Summary of the method: as §1

[10] = tested on: CP215
Summary of the method: as §1
Potency means the concentration at half of the fitted maximal effect.

For `CCN(CC)CCNC(=O)c1c(C)[nH]c(/C=C2\C(=O)Nc3ccc(F)cc32)c1C`, the Potency [1] was 7.08 µM (active), the Potency [2] was 11.2 µM (active) and the Potency [3] was 7.08 µM (active). For the same compound, the Potency [4] was 7.94 µM (active), the Potency [5] was 10.7 µM (active) and the Potency [6] was 10.7 µM (active).
For `Nc1ccc(S(=O)(=O)Nc2ccc(Cl)nn2)cc1`, the Potency [4] was 1.12 µM (active), the Potency [7] was “inactive” and the Potency [8] was “inactive”. The Potency [9] was “inactive”, the Potency [5] was “inactive” and the Potency [6] was “inactive”. For the same compound, the Potency [10] was “inactive”.
For `CNC(=O)Oc1ccc2c(c1)[C@]1(C)CCN(C)[C@@H]1N2C`, the Potency [2] was 1.78 µM (active), the Potency [3] was 1.58 µM (active) and the Potency [4] was 2.24 µM (active).
For `CN1CCCCC1CCN1c2ccccc2Sc2ccc(S(C)=O)cc21` (stereo not given), the Potency [3] was “inactive”, the Potency [7] was “inactive” and the Potency [9] was “inactive”. For the same compound, the Potency [10] was 15.1 µM (active).
For `CN(C)CCN(Cc1ccccc1)c1ccccn1`, the Potency [2] was “inactive”, the Potency [3] was “inactive” and the Potency [4] was “inactive”. The Potency [7] was “inactive”, the Potency [8] was “inactive” and the Potency [9] was “inactive”. The Potency [6] was “inactive” and the Potency [10] was “inactive”.
For `OCc1cc(C(O)CNCCCCCCOCCCCc2ccccc2)ccc1O` (stereo not given), the Potency [1] was “inactive”, the Potency [2] was “inactive” and the Potency [3] was “inactive”. For the same compound, the Potency [7] was “inactive”, the Potency [8] was “inactive” and the Potency [9] was “inactive”.
For `NC(=O)N/N=C/c1ccc([N+](=O)[O-])o1`, the Potency [7] was “inactive” and the Potency [6] was “inactive”.
In the case of `CC(CN1c2ccccc2Sc2ccccc21)N(C)C` (stereo not given), the Potency [2] is reported as “inactive”, the Potency [3] is reported as “inactive” and the Potency [4] is reported as “inactive”. The Potency [7] was “inactive”, the Potency [8] was “inactive” and the Potency [9] was “inactive”. The Potency [6] was “inactive”.
`O=C1NS(=O)(=O)c2ccccc21` was tested, and the Potency [2] was “inactive”, the Potency [3] was “inactive” and the Potency [4] was “inactive”. The Potency [7] was “inactive”, the Potency [8] was “inactive” and the Potency [9] was “inactive”. For the same compound, the Potency [5] was “inactive”, the Potency [6] was “inactive” and the Potency [10] was “inactive”.
For `C[C@]12C[C@H](O)[C@H]3[C@@H](CCC4=CC(=O)CC[C@@]43C)[C@@H]1CC[C@@H]2C(=O)CO`, the Potency [7] was “inactive”, the Potency [8] was “inactive” and the Potency [9] was “inactive”. The Potency [6] was “inactive” and the Potency [10] was “inactive”.
`c1ccc(CN(CC2=NCCN2)c2ccccc2)cc1` was tested, and the Potency [4] was “inactive”, the Potency [7] was “inactive” and the Potency [9] was “inactive”. For the same compound, the Potency [6] was “inactive”.
`CCCCN1CCCC[C@H]1C(=O)Nc1c(C)cccc1C` was tested, and the Potency [2] was “inactive”, the Potency [3] was “inactive” and the Potency [4] was “inactive”. The Potency [7] was “inactive”, the Potency [9] was “inactive” and the Potency [6] was “inactive”. For the same compound, the Potency [10] was “inactive”.
With `CCOc1nc2cccc(C(=O)O)c2n1Cc1ccc(-c2ccccc2-c2nn[nH]n2)cc1` the Potency [3] was “inactive”, the Potency [4] was “inactive” and the Potency [7] was “inactive”. The Potency [9] was “inactive” and the Potency [6] was “inactive”.
With `CNCCC(Oc1ccc(C(F)(F)F)cc1)c1ccccc1` (stereo not given) the Potency [3] was “inactive”, the Potency [7] was “inactive” and the Potency [9] was “inactive”. The Potency [6] was “inactive”.
For `CN1CCC[C@@H]1Cc1c[nH]c2ccc(CCS(=O)(=O)c3ccccc3)cc12`, the Potency [3] was “inactive”, the Potency [4] was 5.01 µM (active) and the Potency [7] was “inactive”.
